Each compound was assayed on Plasmodium falciparum (assay: GSK_TCMDC: Inhibition of Plasmodium falciparum 3D7 in whole red blood cells, using parasite LDH activity as an index of growth. Test compounds present at 2uM).
Format: functional

| SMILES | Inhibition |
| --- | --- |
| Br.CCC(CCON1C(N)=NC(N)=NC1(C)C)c1ccc(Cl)cc1 (stereo not given) | 94% |
| COc1ccc(CNC2CCN(C)CC2)cc1-c1ccc(S(=O)(=O)NCc2ccccc2)c(C)c1.O=C(O)C(F)(F)F | 100% |
| CC(Cc1ccc(NS(=O)(=O)c2ccc(CC(C)NCCc3cccc(Cl)c3)cc2)cc1)NCCc1cccc(Cl)c1 (stereo not given) | 100% |
| COc1cc(NC(=O)c2ccc(-c3ccc(C(C)=O)cc3)s2)ccc1OCCN1CCCC1 | 100% |
| COc1ccc2[nH]c(C)cc(=NN=Cc3ccc(Cl)cc3)c2c1 | 100% |
| CCOC(=O)c1ccc(Nc2cc(Nc3ccc(C(=O)OCC)cc3)nc(C)n2)cc1 | 99% |
| O=C(O)C(F)(F)F.O=S(=O)(NC1CCN(c2ccnc3ccccc23)C1)c1ccc(OC(F)(F)F)cc1 (stereo not given) | 88% |
| COc1cc(NC(=O)CCCN2CCN(c3cccc(Cl)c3Cl)CC2)ccc1N1CCN(C(C)C)CC1.Cl | 99% |
| COc1ccc2c(c1)OC(C)(C)CC2=NOS(=O)(=O)c1ccc(C)cc1 | 97% |
| Cc1cccc2nc(-c3ccc(-c4ccc(CN5CCN(c6ccncc6)CC5)cc4)cc3)[nH]c12.O=C(O)C(F)(F)F | 100% |
| O=C(C=Cc1ccc(Cl)c(Cl)c1)NCCCCCN1CCC(CCNC(=O)C(c2ccccc2)c2ccccc2)CC1 | 90% |
| Cc1[nH]c2ccc(C#N)cc2c(=O)c1Br | 91% |
| Nc1cccc(CNCc2ccc(-c3ccc(-c4nc5cc(F)ccc5[nH]4)s3)cc2)c1.O=C(O)C(F)(F)F | 100% |
| CCN(CCCN1CCCCC1)c1cc(C)nc(Nc2cc(C)ccc2C)n1.O=C(O)C(F)(F)F | 93% |
| CCCCCCNC(=O)C1Cc2c([nH]c3ccc(Br)cc23)C2(CCN(CCc3ccccc3)CC2)N1 (stereo not given) | 100% |
| CC1CN(Cc2ccc(-c3cccc(-c4nc5cc(F)ccc5[nH]4)c3)cc2)CC(C)O1.O=C(O)C(F)(F)F (stereo not given) | 93% |
| CC[C@H](NC(=O)c1c(N)c(-c2sccc2Cl)nc2ccccc12)c1ccccc1 | 99% |
| O=C(O)C(F)(F)F.Oc1ccc(CCNc2nc(NCc3ccccc3-c3cccc(Cl)c3)nc(N3CCNCC3)n2)cc1 | 84% |
| Cc1c(Oc2ccc(-n3ccnc3)cc2)ncnc1N1CCC2(CC1)CNCc1ccccc12.O=C(O)C(F)(F)F | 95% |
| Cl.O=C(C=Cc1cccc(F)c1)NC1CCC(CCN2CCc3ccc(-c4cnccn4)cc3CC2)CC1 (stereo not given) | 100% |

| SMILES | Inhibition |
| --- | --- |
| c1cc2[nH]c(CCc3nc4cc(C5=NC6CCCCC6N5)ccc4[nH]3)nc2cc1C1=NC2CCCCC2N1 (stereo not given) | 93% |
| CCOC(=O)c1cn(CC)c2cc(F)c(OC3CC4CCC3(C)C4(C)C)cc2c1=O (stereo not given) | 91% |
| COc1ccc(C(=O)N[C@@H](CC(C)C)C(=O)NC2CC[C@@H](C)N(C(=O)Nc3ccc(Cl)cc3)CC2=O)cc1OCCN1CCOCC1 (stereo not given in full) | 96% |
| Cc1cccc2nc(-c3ccc(-c4cccc(CN5CC(C)OC(C)C5)c4)s3)[nH]c12.O=C(O)C(F)(F)F (stereo not given) | 98% |
| N#Cc1ccc(-c2nc(CO)c(C(=O)NCCCCN3CCC(c4ccc5c(c4OCC(N)=O)CCCC5)CC3)s2)cc1 | 92% |
| CC(CN(C)C)C(=O)Nc1cccc(-c2ccc(-c3nc4ccccc4[nH]3)s2)c1 (stereo not given) | 100% |
| N=C(N)NC(=O)Nc1ccc(Cl)c(Cl)c1 | 95% |
| COc1ccc(CNCCc2cccs2)cc1-c1ccc(S(=O)(=O)NCCN2CCCC2)s1.O=C(O)C(F)(F)F | 99% |
| CCNc1cc(C(=O)N[C@@H](Cc2ccccc2)[C@H](O)CNCCc2ccccc2)cc(N2CCCCS2(=O)=O)c1.Cl | 98% |
| O=C(c1cc(C(=O)Nc2ccc(F)cc2)c(=O)n(-c2ccc(F)cc2)c1)c1cc(Cl)ccc1O | 100% |
| Fc1cccc(Nc2nc(NCCc3ccc(Cl)cc3)nc(Nc3cccc(F)c3)n2)c1 | 93% |
| Cc1c(C)n(C2CCCCC2)c2ncnc(OC3CCN(CC(=O)NC4CC4)CC3)c12 | 94% |
| CN1CCN(CCCCCCNc2c3ccccc3nc3ccccc23)CC1.Cl | 100% |
| Cl.Oc1ccc(C2CNCCc3c2cc(O)c(OCc2ccccc2)c3Cl)cc1 (stereo not given) | 98% |
| CN1CCC(NCc2ccc(-c3cccc(-c4nc5ccccc5[nH]4)c3)cc2)CC1.O=C(O)C(F)(F)F | 100% |
| COc1ccc(N2CCN(CCc3ccc(NC(=O)c4ccc([N+](=O)[O-])cc4)cc3)CC2)c(OC)c1 | 83% |
| COc1ccc(-n2ccnc2SCC(=O)Nc2cccc(C(F)(F)F)c2)c(OC)c1 | 98% |
| COc1cc(C(=O)N2N=C(c3c(-c4ccccc4)c4cc(Br)ccc4[nH]c3=O)CC2c2cccc([N+](=O)[O-])c2)cc(OC)c1OC (stereo not given) | 93% |
| COc1ccccc1C1CCN(C2CCC(NC(=O)/C=C/c3cccc(Cl)c3)CC2)CC1 (stereo not given) | 92% |
| Cc1ccc(C(=O)Nc2cc(C(F)(F)F)cc(C(F)(F)F)c2)cc1[N+](=O)[O-] | 100% |
